Among the test systems are SR leukemia; RPMI-8226 leukemia; OVCAR-8 ovarian; OVCAR-5 ovarian; OVCAR-4 ovarian; SK-OV-3 ovarian; IGROV1 ovarian; OVCAR-3 ovarian; HS 578T breast; NCI/ADR-RES ovarian; T-47D breast; BT-549 breast; MDA-MB-435 melanoma; SW-620 colon; MCF7 breast; HCT-116 colon; HCC-2998 colon; KM12 colon.
Assay in all cases: NCI-60 one-dose screen, 48 h (100 = growth as untreated, 0 = no growth, -100 = all killed)
What all share (details): 10 µM unless noted

Compounds without any hit were thinned out: in the full panel of roughly 83,000, 20% have a hit.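 Method: cells in 96-well plates; compound added at one concentration; 48 h incubation; percent growth measured; values under 10 scored active.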 A number with no mark means an inactive call. Activity calls are given as the source filed them.

With `CC1(C)[C@@H](O)CC[C@]2(C)[C@H]3CC[C@@H]4[C@H]5[C@H](C(=O)/C=C\c6ccccn6)CC[C@]5(O)CC[C@@]4(C)[C@]3(C)CC[C@@H]12`, the growth in the test with SR leukemia was -17.6% (active); with RPMI-8226 leukemia, -19.2% (active); in the test with OVCAR-8 ovarian it was 39.5%; with OVCAR-5 ovarian, 48.4%; in the test with OVCAR-4 ovarian, 32.9%; in the test with SK-OV-3 ovarian, 89.8%. Besides, the growth with IGROV1 ovarian is 34.5%; in the test with OVCAR-3 ovarian, 25.4%; in the test with HS 578T breast, 39.2%; with NCI/ADR-RES ovarian it was 26.4%; in the test on T-47D breast it was 59%; with BT-549 breast, 36%. Also, the growth is 27.4% in the test with MDA-MB-435 melanoma; 18.5% in the test on SW-620 colon; 31.8% in the test on MCF7 breast; 2.84% (active) in the test with HCT-116 colon; 52% in the test on HCC-2998 colon; 30.7% in the test with KM12 colon.
As for `N#Cc1cnc2ccc(-c3cnc(N)nc3)cc2c1N1CCc2cc(F)c(Cl)cc21`, the growth in the test on SR leukemia is 8.58% (active); in the test with RPMI-8226 leukemia, -16.9% (active); in the test on OVCAR-8 ovarian it was 12%; in the test on OVCAR-5 ovarian it was 19.8%; in the test on OVCAR-4 ovarian, 12.3%; in the test on SK-OV-3 ovarian it was 0.148% (active). Besides, the growth in the test on IGROV1 ovarian is -44.6% (active); with OVCAR-3 ovarian, 8.88% (active); with HS 578T breast, -22.5% (active); in the test with NCI/ADR-RES ovarian, 6.22% (active); in the test on T-47D breast, 9.38% (active); with BT-549 breast it was 3.1% (active). Further, the growth in the test with MDA-MB-435 melanoma is -1.22% (active); in the test on SW-620 colon it was 9.24% (active); in the test on MCF7 breast it was 5.81% (active); in the test with HCT-116 colon, 2.24% (active); with HCC-2998 colon, -3.03% (active); in the test with KM12 colon, 7.85% (active).
In the case of `CCCCCc1ccc(S(=O)(=O)Nc2cccc(-c3csc(NC(=O)CNCCN(C)C)n3)c2)cc1`, the growth in the test with SR leukemia is 22.2%; in the test on RPMI-8226 leukemia it was 30.3%; in the test on OVCAR-8 ovarian, 95.7%; in the test on OVCAR-5 ovarian it was 110%; in the test on OVCAR-4 ovarian it was 70%; with SK-OV-3 ovarian it was 109%. In addition, the growth in the test with IGROV1 ovarian is 87.9%; in the test with OVCAR-3 ovarian it was 87.7%; in the test on HS 578T breast, 90.9%; in the test on NCI/ADR-RES ovarian it was 73.1%; in the test with T-47D breast, 68.3%; in the test with BT-549 breast it was 104%. The growth in the test on MDA-MB-435 melanoma is 90.1%; with SW-620 colon, 87.3%; in the test on MCF7 breast, 41.3%; in the test with HCT-116 colon, 55.4%; in the test on HCC-2998 colon it was 16.2%; in the test with KM12 colon it was 90.2%.
Consider `CN1CCN(c2ccc(/C=N/n3cnc4oc(-c5ccccc5)cc4c3=N)cc2)CC1`, for which the growth in the test with SR leukemia is 36.6%; with RPMI-8226 leukemia it was 87.9%; with OVCAR-8 ovarian, 96.1%; in the test on OVCAR-5 ovarian it was 76.2%; in the test with OVCAR-4 ovarian it was 83.1%; with SK-OV-3 ovarian it was 71.3%. Moreover, the growth in the test on IGROV1 ovarian was 36.7%; in the test on OVCAR-3 ovarian it was 90.2%; in the test with HS 578T breast, 63.8%; in the test with NCI/ADR-RES ovarian, 81.3%; with T-47D breast, 84.1%; in the test with BT-549 breast, 89.7%. In addition, the growth in the test with MDA-MB-435 melanoma is 94.7%; with SW-620 colon, 94%; with MCF7 breast it was 81.1%; in the test on HCT-116 colon, 73.9%; with HCC-2998 colon it was 101%; in the test on KM12 colon, 63.7%.
As for `O=C(O)c1ccc(-n2cc(CNc3cc(F)c(F)c(F)c3)c(-c3cccc(F)c3)n2)cc1`, the growth in the test on SR leukemia is 80.4%; in the test with RPMI-8226 leukemia it was 86.7%; with OVCAR-8 ovarian it was 82.8%; with OVCAR-5 ovarian it was 107%; in the test with OVCAR-4 ovarian, 95.5%; in the test on SK-OV-3 ovarian, 113%. In addition, the growth in the test on IGROV1 ovarian is 98.8%; with OVCAR-3 ovarian, 96.1%; in the test on HS 578T breast, 102%; in the test on NCI/ADR-RES ovarian, 90.8%; with T-47D breast it was 81.6%; in the test on BT-549 breast it was 107%. The growth in the test with MDA-MB-435 melanoma was 99.8%; with SW-620 colon, 105%; in the test on MCF7 breast it was 41%; in the test on HCT-116 colon, 86.2%; in the test with HCC-2998 colon, 87.5%; with KM12 colon it was 96.8%.
Regarding `CS(=O)(=O)c1ccc(-c2nn(-c3ccccc3)cc2/C=N/NC(=O)c2nc(N)n[nH]2)cc1`, the growth is 69.7% in the test on SR leukemia; 83.3% with RPMI-8226 leukemia; 101% in the test with OVCAR-8 ovarian; 94.8% in the test with OVCAR-5 ovarian; 103% in the test on OVCAR-4 ovarian; 112% in the test with SK-OV-3 ovarian. The growth is 90.8% in the test on IGROV1 ovarian; 97.1% with OVCAR-3 ovarian; 111% in the test on HS 578T breast; 98.9% with NCI/ADR-RES ovarian; 101% with T-47D breast; 103% in the test on BT-549 breast. Further, the growth with MDA-MB-435 melanoma was 91.9%; in the test on SW-620 colon, 88.4%; in the test on MCF7 breast, 88.3%; in the test on HCT-116 colon, 94.8%; in the test with HCC-2998 colon it was 117%; with KM12 colon, 94.7%.
As for `COc1cc(/C=N/NC(=O)c2cn(C3CC3)c3c(OC)c(N4CC5CCCNC5C4)c(F)cc3c2=O)ccc1O` (centres undefined), the growth with SR leukemia was -13.4% (active); in the test with RPMI-8226 leukemia, -25% (active); with OVCAR-8 ovarian, 74.2%; in the test with OVCAR-5 ovarian, 38.4%; with OVCAR-4 ovarian, -52.8% (active); in the test on SK-OV-3 ovarian it was 119%. Also, the growth in the test with IGROV1 ovarian was 16.4%; in the test on OVCAR-3 ovarian, -73% (active); in the test on HS 578T breast it was 107%; in the test on NCI/ADR-RES ovarian it was 98.5%; with T-47D breast it was -30.4% (active); in the test with BT-549 breast it was 107%. In addition, the growth in the test on MDA-MB-435 melanoma is 95.3%; in the test on SW-620 colon, 0.437% (active); in the test on MCF7 breast it was -27.7% (active); in the test on HCT-116 colon, -59.1% (active); in the test on HCC-2998 colon, 14.8%; in the test on KM12 colon, 69.2%.
On to `Nc1nc(N)c2c(n1)NC(c1ccc(C(F)(F)F)cc1)CC(c1ccc(Nc3nc(NCCO)nc(N4CCOCC4)n3)cc1)=N2` (centres undefined), for which the growth in the test with SR leukemia is 5.13% (active); in the test on RPMI-8226 leukemia, 28.9%; in the test with OVCAR-8 ovarian it was 60.2%; in the test with OVCAR-5 ovarian, 97.6%; in the test on OVCAR-4 ovarian, 79.5%; in the test on SK-OV-3 ovarian it was 99.7%. Besides, the growth was 72.6% with IGROV1 ovarian; 61.2% in the test with OVCAR-3 ovarian; 58.5% with HS 578T breast; 97.5% in the test on NCI/ADR-RES ovarian; 62.7% with T-47D breast; 76.3% in the test with BT-549 breast. The growth was 65.9% in the test on MDA-MB-435 melanoma; 56.7% in the test with SW-620 colon; 33.7% in the test with MCF7 breast; 35.8% in the test with HCT-116 colon; 86.4% in the test with HCC-2998 colon; 51.2% in the test with KM12 colon.
